# Bioassay records: PubChem, National Center for Advancing Translational Sciences (NCATS)
# nsP2pro inh: CHIKV nsP2 protease inhibition, primary qHTS; hit rate 1.1% among 31,000; AID 1964107; FRET peptide cleavage, nsP2pro, fluorescence 1 h; Potency, µM (highest dose often 24.9 µM), without a hit: at the highest dose activity change, negative = inhibition, actives largely listed as inhibitors; Q8JUX6; note: nearly all actives have a fitted effect of over 60% in size
#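 Recombinant nsP2pro (150 nM) was preincubated with compound 15 min at room temperature in 10 mM Tris-HCl pH 8.0, 0.01% Tween 20. Peptide 2 FRET substrate (2.5 uM) was then added and fluorescence read after 1 h. Seven-point series, up to 25 uM.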
# CHIKV nsP2 cell: inhibits CHIKV nsP2 protease in cells | shares compounds with nsP2pro inh | cell-based CHIKV nsP2 protease reporter assay | Potency, µM (series often up to 51.1 µM), without a hit: top-dose activity change, negative = inhibition, usual class: inhibitors | hit rate 10% among 450 | AID 1964100; note: nearly all actives have a fitted effect of over 70% in size
# CHIKV NSP2 FL: full-length CHIKV NSP2 protease inhibition, selectivity; AID 1964101; shares compounds with nsP2pro inh; Potency, µM (doses to about 50.7 µM), inactives show top-dose activity change, negative = inhibition, most hits filed as inhibitors; Full-length CHIKV NSP2 protease enzymatic counterscreen; hit rate 39% among 410; note: nearly all actives have a fitted effect of over 65% in size
# Furin counter: inhibits human furin in a CHIKV nsP2 protease selectivity counterscreen | AID 1964102 | Potency, µM (doses to about 50.6 µM), for inactives: at the top dose activity change, negative = inhibition, most hits filed as inhibitors | shares compounds with nsP2pro inh | hit rate 6% among 410 | Recombinant human furin enzymatic counterscreen, fluorogenic substrate
# NS23 peptide cs: blocks CHIKV nsP2 protease cleavage of endogenous NS2/3 peptide | shares compounds with nsP2pro inh | Purified CHIKV nsP2 protease, endogenous NS2/3 peptide cleavage | Potency, µM (titrated, usually from 51 µM), without a hit: at the top dose activity change, negative = inhibition, actives largely listed as inhibitors | hit rate 34% among 410 | AID 1964103; note: nearly all actives have a fitted effect of over 55% in size
# Papain counter: selectivity counter-screen for CHIKV nsP2 protease inhibitors: papain; shares compounds with nsP2pro inh; purified papain protease activity, enzymatic inhibition; Potency, µM (series often up to 51 µM), inactives show at the top dose activity change, negative = inhibition, most hits filed as inhibitors; hit rate 5% among 410; AID 1964104
# Target sequence (P00784 whole entry, looked up): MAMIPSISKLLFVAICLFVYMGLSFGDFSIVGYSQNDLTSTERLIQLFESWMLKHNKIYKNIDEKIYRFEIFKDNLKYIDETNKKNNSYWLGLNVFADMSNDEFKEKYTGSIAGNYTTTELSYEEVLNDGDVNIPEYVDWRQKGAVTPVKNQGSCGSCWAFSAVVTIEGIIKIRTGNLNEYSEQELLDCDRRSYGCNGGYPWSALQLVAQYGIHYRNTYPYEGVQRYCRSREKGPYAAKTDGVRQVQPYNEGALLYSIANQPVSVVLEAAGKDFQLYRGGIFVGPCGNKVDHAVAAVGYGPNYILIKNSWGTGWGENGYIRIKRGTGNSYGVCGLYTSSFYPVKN
# nsP2pro confirm: CHIKV nsP2 protease inhibition, confirmatory qHTS; shares compounds with nsP2pro inh; CHIKV nsP2 protease enzymatic activity, qHTS; AID 1964105; Potency, µM (highest dose often 25.5 µM), without a hit: at the highest dose activity change, negative = inhibition, hits mostly inhibitors; hit rate 43% among 410; note: nearly all actives have a fitted effect of over 75% in size
# HCV NS3 4A cs: selectivity counter-screen for CHIKV nsP2 protease inhibitors: HCV NS3/4A; hit rate 20% among 410; HCV NS3/4A protease biochemical counterscreen; AID 1964106; shares compounds with nsP2pro inh; Potency, µM (titrated, usually from 50.9 µM), actives largely listed as inhibitors; note: nearly all actives have a fitted effect of over 55% in size
# The depositor's hits bear a star; i = inactive; ? = inconclusive; [ ] = remark or other dose. The sample as a whole holds a higher share of hits than the screen did. Calls come from the whole dose curve. % is set by controls: 0 for no effect and ±100 for the full control effect; potency is the fitted concentration of half-maximal effect.
SMILES,nsP2pro inh,others
CCOc1ccccc1CN1CCC[C@H]1C(=O)N1CCCCCCNC(=O)CC1,-21%,
CC[C@H](C)C1NC(=O)[C@H](Cc2ccc(O)cc2)NC(=O)[C@@H](N)CSSC[C@@H](C(=O)N2CCC[C@H]2C(=O)N[C@@H](CC(C)C)C(=O)NCC(N)=O)NC(=O)[C@H](CC(N)=O)NC(=O)[C@H](CCC(N)=O)NC1=O (stereo partly drawn),17%,
Cc1nc(-c2ccccc2Br)cc([C@H]2CN3CC[C@H]2C[C@@H]3CNC(=O)NC2CCCCC2)n1,5µM*,CHIKV nsP2 cell=-3%;CHIKV NSP2 FL=?;Furin counter=?;NS23 peptide cs=16µM*;Papain counter=0%;nsP2pro confirm=8µM*;HCV NS3 4A cs=13µM*
Cc1nc(C2CCCN2Cc2ccc(-c3ccn[nH]3)o2)cs1 (stereo not drawn),8.9µM*,CHIKV nsP2 cell=14%;CHIKV NSP2 FL=?;Furin counter=-3%;NS23 peptide cs=?;Papain counter=-6%;nsP2pro confirm=?;HCV NS3 4A cs=?
CC[C@H]1OC(=O)[C@H](C)[C@@H](OC2C[C@@](C)(OC)[C@@H](O)[C@H](C)O2)[C@H](C)[C@@H](OC2O[C@H](C)C[C@H](NC)[C@H]2O)[C@](C)(O)C[C@@H](C)CN(C)[C@H](C)[C@@H](O)[C@]1(C)O (stereo partly drawn),0%,
OCCN1CCN(C(c2ccc(Cl)cc2Cl)c2sc3nc(-c4ccco4)nn3c2O)CC1 (stereo not drawn),0%,
C[C@@H](OC(=O)/C=C/c1ccc(O)cc1)C1=C[C@]2(C=C[C@@H]3C(C(=O)O)=CO[C@@H](O[C@@H]4O[C@H](CO[C@@H]5O[C@H](CO)[C@@H](O)[C@H](O)[C@H]5O)[C@@H](O)[C@H](O)[C@H]4O)[C@@H]32)OC1=O,21%[10 µM],
O=C(Nc1cncc(-c2cccnc2)c1)c1cccs1,i,
O=C(O[C@@H]1Cc2c(O)cc(O)cc2O[C@@H]1c1ccc(O)c(O)c1)c1cc(O)c(O)c(O)c1,?,CHIKV nsP2 cell=-24%;CHIKV NSP2 FL=23µM*;Furin counter=-6%;NS23 peptide cs=15µM*;Papain counter=-26%;nsP2pro confirm=?;HCV NS3 4A cs=?
Cc1cc(C)nc(NC(=S)N2CCN(c3ccccn3)CC2)c1,-17%,
CCOCCCNC(=O)N1CC2CN(CCOC)CC(C1)O2,-3%,
CN1CCN(c2ncc3c(n2)CCN(Cc2ccc(Br)s2)C3)CC1,?,CHIKV nsP2 cell=?;CHIKV NSP2 FL=18µM*;Furin counter=-9%;NS23 peptide cs=?;Papain counter=5%;nsP2pro confirm=?;HCV NS3 4A cs=12µM*
C#C[C@]1(O)CC[C@@H]2[C@@H]3CCC4=CCCC[C@@H]4[C@H]3C(=C)C[C@@]21CC,27%,
C=C1CC[C@H](O)C/C1=C\C=C1/CCC[C@]2(C)[C@@H]([C@H](C)CC[C@H](O)C(C)(C)O)CC[C@@H]12,-28%,
CC(C)c1nc(-c2ccc(C(=O)N[C@@H]3COCC[C@@H]3OCC3CC3)cc2)no1,-4%,
CC(=O)O[C@@H]1CC[C@@]2(C)C(CC[C@]3(C)C2[C@H](O)C=C2[C@H]4[C@@H](C)[C@H](C)CC[C@]4(C)CC[C@]23C)[C@@]1(C)C(=O)O (stereo partly drawn),-15%[10 µM],
CN1CCN(C2=Nc3ccccc3Nc3ccc(O)cc32)CC1,-12%,
O=C(NCc1ccc(Cl)cc1)c1ccc2nnc(-c3cc[nH]c3)n2c1,3%,
N#Cc1nc(-c2cccc3ccccc23)oc1Nc1ccccc1,-3%,
CCc1ccc(NCc2cccn2-c2nnc(N3CCCCCC3)s2)cc1,?,CHIKV nsP2 cell=?
CC(=O)Nc1nc(C)c(S(=O)(=O)Nc2ccc(C(O)(C(F)(F)F)C(F)(F)F)cc2)s1,-21%,
Cc1ccc(S(=O)(=O)Nc2cnccc2C(=O)Nc2nc(-c3ccc(C)c(C)c3)cs2)cc1,i,
Cn1ccc(C(=O)NCc2nnc3n2C(C(=O)NCC2CC2)CC3)n1 (stereo not drawn),7.9µM*,CHIKV nsP2 cell=10%;CHIKV NSP2 FL=?;Furin counter=-6%;NS23 peptide cs=?;Papain counter=3%;nsP2pro confirm=?;HCV NS3 4A cs=11µM*
CCNC(=O)c1ccc(-c2ccc3ncnc(NCc4nccs4)c3c2)o1,-6%,
CC(=O)OC(CSC1CCC(=O)OC(C)CCC(=O)C1)C(=O)O (stereo not drawn),?,CHIKV nsP2 cell=6%[33.5 µM];CHIKV NSP2 FL=-5%[33.5 µM];Furin counter=-5%[33.5 µM];NS23 peptide cs=-11%[33.5 µM];Papain counter=-11%[33.5 µM];nsP2pro confirm=?;HCV NS3 4A cs=?
SMILES,nsP2pro inh,others
Cc1ccnc(NC(=S)NC2CN(c3cccc(C(F)(F)F)c3)C2)c1,2%,
Cc1cc(C)nc(NC(=S)N2CCN(c3ccc4nccn4c3)CC2)c1,-16%,
O=C(CCl)N1CCC2(CC1)CC(c1cccc(C(F)(F)F)c1)=NO2,-9%[39.2 µM],
COC(=O)C#Cc1ccc([N+](=O)[O-])cc1,0.99µM*,CHIKV nsP2 cell=?;CHIKV NSP2 FL=1.2µM*;Furin counter=-6%;NS23 peptide cs=2.9µM*;Papain counter=-12%;nsP2pro confirm=0.56µM*;HCV NS3 4A cs=i
CSCC[C@H](NC(C)=O)C(=O)O,-15%,
NC(Cc1c[nH]c2ccc(O)cc12)C(=O)O (stereo not drawn),?,CHIKV nsP2 cell=8%;CHIKV NSP2 FL=6%;Furin counter=-11%;NS23 peptide cs=-19%;Papain counter=-8%;nsP2pro confirm=-26%;HCV NS3 4A cs=i
CC(=O)c1ccc2c(c1)N(CCCN1CCN(CCO)CC1)c1ccccc1S2,-9%,
Fc1ccc(C(c2nnc(-c3ccccc3)o2)N2CCN(c3cccc(Cl)c3)CC2)cc1 (stereo not drawn),52%,
O=C(Nc1ccc(-c2nc3ccccc3[nH]2)cc1)c1ccc2sccc2c1,-11%,
CON(C)Cc1ccc(O)c2c1C[C@H]1C[C@H]3[C@H](N(C)C)C(=O)C(C(N)=O)=C(O)[C@@]3(O)C(=O)C1=C2O,2%,
COc1ccc(Oc2c(Cl)cnn(-c3cc(C)cc(C)c3)c2=O)cc1,0%,
CSc1ncc(Cl)c(C(=O)NCc2ccc(C)cc2)n1,-3%,
O=C(Nc1ccc(Br)cc1)c1ccc(Br)c(S(=O)(=O)N2CCCCC2)c1,-4%,
O=C1CCCC2=C1C(c1[nH]ncc1Cl)N=C(Nc1cccnc1)N2 (stereo not drawn),-3%,
CCN1CCN(c2ncc3c(n2)CCN(Cc2ccc(OC(C)C)cc2)C3)CC1,-12%,
COc1ccc(-c2nc(S(=O)(=O)c3ccc(C)cc3)c(NCc3ccccc3)o2)cc1,4.5µM*,CHIKV nsP2 cell=?;CHIKV NSP2 FL=?;Furin counter=-4%;NS23 peptide cs=?;Papain counter=13µM*;nsP2pro confirm=8µM*;HCV NS3 4A cs=i
Cn1nnnc1SCCNCc1ccccc1OCc1ccccc1F,-23%,
C[C@](C#N)(COc1cc(C#N)ccc1C(F)(F)F)NC(=O)c1ccc(SC(F)(F)F)cc1,3%,
Cc1ccc(NC(=O)N2CCC3(CC2)CC(Cc2nc(-c4ccccc4)no2)CCO3)cc1C (stereo not drawn),2%,
COc1ccc(-c2sc(NC(=O)C(C)(C)C)nc2C)cc1S(=O)(=O)Nc1ccc(O)cc1,20%,
COc1ccc2nc(-c3ccc(OC)c(OC)c3)sc2c1,i,
CC(=O)c1cccc(NC(=O)NC[C@H]2C[C@@H]3CCN2C[C@@H]3c2cc(-c3ccc(F)cc3)nc(C)n2)c1,i,
COc1ccc(C2CC(=O)N3CN(C4CCCCC4)CSC3=C2C#N)c(OC)c1 (stereo not drawn),8.9µM*,CHIKV nsP2 cell=-5%;CHIKV NSP2 FL=18µM*;Furin counter=-9%;NS23 peptide cs=?;Papain counter=-8%;nsP2pro confirm=?;HCV NS3 4A cs=i
CCOC(=O)Nc1ccc(NCc2c(C)cc(C)cc2C)cc1N,?,CHIKV nsP2 cell=?;CHIKV NSP2 FL=-2%;Furin counter=-9%;NS23 peptide cs=?;Papain counter=-15%;nsP2pro confirm=-37%;HCV NS3 4A cs=i
COc1ccc([C@H]2OC[C@H]3O[C@@H](O[C@H]4[C@@H]2NC[C@@H]4O)[C@H](O)[C@H]3O)cc1,-13%,
O=C(Nc1nc(-c2ccccc2)cs1)c1ccccc1S(=O)(=O)Nc1nccs1,4%,
COc1ccc(-c2cc(C(=O)N3CCOC(c4ccc(F)cc4)C3)[nH]n2)cc1 (stereo not drawn),i,
